BAZ2B inh: blocks human BAZ2B; Q9UIF8; Potency, µM (series often up to 114 µM), for inactives: top-dose activity change, negative = inhibition, most hits filed as inhibitors; AlphaScreen BAZ2B-H3K14Ac peptide displacement; 4.4% of 360,000 active; note: % is set by controls: 0 for no effect and ±100 for the full control effect; nearly all actives have a fitted effect of over 60% in size
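Protein-peptide AlphaScreen: BAZ2B 50 nM, b-H3K14Ac 50 nM, 1x PBS pH 7.4 + 0.01% Tween-20. Preincubation 30 min RT; cpd 30 min RT (top 110 uM); beads 20 min RT, light-protected.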
G9a block: inhibitors of human histone lysine methyltransferase G9a | G9a H3K9 monomethylation, AlphaScreen, 2 h | AID 504332 | 8.8% of 350,000 active | Q96KQ7 | Potency, µM (titrated, usually from 102 µM), for the others: top-dose activity, negative = inhibition, usual class: inhibitors; note: % is set by controls: 0 for no effect and ±100 for the full control effect; nearly all actives have a fitted effect of over 75% in size
Target sequence (Q96KQ7 913-1193 limits assumed): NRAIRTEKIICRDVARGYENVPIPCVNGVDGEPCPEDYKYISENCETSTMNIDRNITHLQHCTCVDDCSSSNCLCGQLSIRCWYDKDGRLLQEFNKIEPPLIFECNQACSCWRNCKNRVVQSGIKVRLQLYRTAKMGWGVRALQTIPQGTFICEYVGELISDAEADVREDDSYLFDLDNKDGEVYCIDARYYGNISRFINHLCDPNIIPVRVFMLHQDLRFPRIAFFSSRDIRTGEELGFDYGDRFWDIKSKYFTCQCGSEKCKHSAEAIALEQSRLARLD
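AlphaScreen read-out: biotin-H3K9 peptide (500 nM) methylation by 20 nM enzyme with 20 uM SAM, 2 h at room temperature after 15 min compound preincubation; anti-monomethyl H3K9 antibody plus donor/acceptor beads, 10 min dark.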
PLK1 PBD inh: inhibitors of human PLK1 polo-box domain binding. P53350. Plk1 PBD binding of FITC phosphopeptide, fluorescence polarization. Potency, µM, for inactives: max response, negative = inhibition, hits mostly inhibitors. 2.8% of 360,000 active. AID 720504; note: series mostly up to about 57 µM; % is set by controls: 0 for no effect and ±100 for the full control effect; nearly all actives have a fitted effect of over 65% in size
Sfp inh: blocks B. subtilis Sfp PPTase activity | Q9F4F7 | Biochemical Sfp PPTase activity, qHTS | Potency, µM, inactives show largest response in the series, negative = inhibition, actives largely listed as inhibitors | 3.5% of 310,000 active | AID 1490;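 note: the enzyme is Sfp with the accession as filed and its product quenches rhodamine fluorescence; 0% = enzyme reaction without inhibitor and -100% = no enzyme wells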
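With Hepes-Na pH 7.6 buffer containing 10 mM MgCl2, Sfp (15 nM) modified BHQ-2-YbbR (12.5 uM) using rhodamine-CoA (5 uM). Two reads 30 minutes apart at 525/598 nm yielded each well's rate.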
HP1b chromo inh: blocks HP1-beta chromodomain binding to methylated histone tails | 0.56% of 390,000 active | P83916 | Potency, µM (highest dose often 114 µM), inactives show at the highest dose activity change, negative = inhibition, usual class: inhibitors | AlphaScreen HP1-beta / biotin-H3K9me3 peptide binding; note: nearly all actives have a fitted effect of over 70% in size
Target sequence (P83916 whole entry, looked up): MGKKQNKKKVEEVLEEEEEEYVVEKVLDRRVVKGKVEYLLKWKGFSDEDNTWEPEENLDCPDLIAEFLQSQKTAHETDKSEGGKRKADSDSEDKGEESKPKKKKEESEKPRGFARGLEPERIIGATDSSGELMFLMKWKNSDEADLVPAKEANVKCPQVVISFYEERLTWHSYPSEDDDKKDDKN
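Compound inhibition of the preformed complex between 50 nM HP1-beta and 50 nM biotinylated H3K9me3 peptide was read by AlphaScreen. Buffer was PBS pH 7.4 with 0.01% Tween-20. Incubations ran 30 min at room temperature, with 10 ug/mL donor/acceptor beads.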
JMJD2A Tudor: inhibitors of human JMJD2A Tudor domain; O75164; AlphaScreen JMJD2A-Tudor / H3K4me3 peptide binding; Potency, µM (titrated, usually from 114 µM), for the others: top-dose activity change, negative = inhibition, usual class: inhibitors; 4.4% of 390,000 active; note: % is set by controls: 0 for no effect and ±100 for the full control effect; nearly all actives have a fitted effect of over 50% in size
The depositor's hits bear a star; ! = not confirmed by another sample; [ ] = remark or other dose. Compounds with a hit are over-represented: about 12% of the library has one in this group of screens. Calls come from the whole dose curve; as a rule, active = well fitted curve in the direction sought with a large enough effect; inconclusive = small, poorly fitted or top-dose-only effect, or another doubt; inactive = no such curve, though single readings can be large; an effect the other way counts as inactive or inconclusive. Potency is the fitted concentration of half-maximal effect.

Results for O=C(CN1CCCCC1c1cccnc1)c1ccccc1 (stereo not given) ?
Sfp inh: -25.3%

What do the screens show for `O=C(c1ccc2c(c1)N(Cc1ccc(F)cc1)C(=O)c1ccccc1S2)N1CCC2(CC1)OCCO2`?
BAZ2B inh: -18.9%; G9a block: 2.6%[59 µM]; HP1b chromo inh: -7.5%; JMJD2A Tudor: inconclusive

What do the screens show for `COCCNC(=O)Cn1cc(C=C2C(=O)NC(=O)NC2=O)c2ccccc21`?
BAZ2B inh: -3.1%; G9a block: 5.9%; PLK1 PBD inh: 6.7µM*; Sfp inh: 15.4%; HP1b chromo inh: 38.4%; JMJD2A Tudor: -6.1%

What do the screens show for `CC1(C)CC(=O)C2=C(C1)OC(N)=C([N+](=O)[O-])C2c1ccc(C#N)s1` (stereo not given)?
BAZ2B inh: inconclusive; G9a block: -9.0%[12.7 µM]; PLK1 PBD inh: inconclusive; Sfp inh: 35.5µM*; HP1b chromo inh: 10.5%; JMJD2A Tudor: -14.7%

What do the screens show for `c1cnc(N2CCNCC2)nc1`?
BAZ2B inh: inconclusive; G9a block: 17.8µM*; PLK1 PBD inh: -17.0%; Sfp inh: -29.6%; HP1b chromo inh: 42.9%; JMJD2A Tudor: inconclusive

How did COc1ccc(OCC(=O)N2CCN(Cc3c[nH]c4ccccc34)CC2)cc1 do in these assays?
G9a block: 3.55µM*; PLK1 PBD inh: -5.7%; Sfp inh: -14.6%; HP1b chromo inh: inconclusive; JMJD2A Tudor: 3.55µM*

What do the screens show for `COc1ccc(CN2CCN(c3ccccc3)CC2)c(C)c1C`?
BAZ2B inh: 50.1µM*; G9a block: 11.2µM*; PLK1 PBD inh: 2.1%; Sfp inh: inconclusive; HP1b chromo inh: inconclusive; JMJD2A Tudor: 3.98µM*

How did CC[C@H](C)[C@H](NC(=O)[C@H](CCCN=C(N)N)NC(=O)[C@H](CCCN=C(N)N)NC(=O)[C@H](CC(C)C)NC(=O)[C@H](Cc1ccccc1)NC(=O)CNC(=O)CNC(=O)[C@@H](N)Cc1ccc(O)cc1)C(=O)N[C@@H](CCCN=C(N)N)C(=O)N1CCC[C@H]1C(=O)N[C@@H](CCCCN)C(=O)N[C@@H](CC(C)C)C(=O)N[C@@H](CCCCN)C(=O)O do in these assays?
G9a block: 37.2%[59 µM]; Sfp inh: inconclusive

Results for Cc1cc(C)c(-n2c(O)c(/C=N/NC(=O)c3ccncc3)c(=O)[nH]c2=O)c(C)c1 ?
BAZ2B inh: -38.9%; G9a block: 7.5%; PLK1 PBD inh: -10.1%; Sfp inh: 12.7%; HP1b chromo inh: 48.8%; JMJD2A Tudor: inconclusive

How did OC(Cn1cncn1)(Cn1cncn1)c1ccc(F)cc1F do in these assays?
G9a block: -23.2%[2.33 µM]; PLK1 PBD inh: -6.3%; Sfp inh: 6.8%; HP1b chromo inh: 67.9%; JMJD2A Tudor: 1.4%

Results for CCOC(=O)[C@]12Cc3cc(OC)ccc3[C@H]1N(C(C)C)C(=O)c1cc(OC)ccc12 ?
PLK1 PBD inh: 8.44µM*

How did COCC(C)N(C(=O)CCl)c1c(C)csc1C (stereo not given) do in these assays?
G9a block: 9.5%[12.7 µM]; Sfp inh: -1.1%

Results for CCCCCCCCCCCCCCCCOC[C@@H](O)COP(=O)([O-])OCC[N+](C)(C)C ?
G9a block: 25.6%[59 µM]; Sfp inh: 6.9%

How did NCCCCC(NC(CCc1ccccc1)C(=O)O)C(=O)N1CCCC1C(=O)O (stereo not given) do in these assays?
G9a block: -45.5%[2.33 µM]; Sfp inh: -7.4%

What do the screens show for `COc1ccccc1OCC#CCN1CCOCC1`?
BAZ2B inh: 28.2µM*; G9a block: 3.98µM*; PLK1 PBD inh: -2.0%; Sfp inh: inconclusive; HP1b chromo inh: 70.8µM*; JMJD2A Tudor: inconclusive

Results for O=c1[nH]c(=S)n(C2CC2)c(O)c1/C=N/Nc1ccccc1 ?
BAZ2B inh: -34.5%; G9a block: 1.41µM*; PLK1 PBD inh: -13.5%; Sfp inh: 50.1µM*; HP1b chromo inh: -1.4%; JMJD2A Tudor: inconclusive

What do the screens show for `COc1ccc(C(C)=O)cc1CC(C(=O)c1ccc(F)cc1)N(C)C` (stereo not given)?
BAZ2B inh: -22.7%; G9a block: 1.8%[59 µM]; PLK1 PBD inh: -7.6%; Sfp inh: -1.5%; HP1b chromo inh: 6.3%; JMJD2A Tudor: -15.8%

How did Nc1c(Br)cc(Br)cc1CNC1CCC(O)CC1 (stereo not given) do in these assays?
BAZ2B inh: 4.3%; G9a block: 7.2%[12.7 µM]; PLK1 PBD inh: -10.0%; Sfp inh: 15.8%; HP1b chromo inh: 18.8%; JMJD2A Tudor: -12.2%

Results for COc1cc(CN2CCc3nc(N4CCN(c5ccccc5F)CC4)ncc3C2)ccc1OC(C)C ?
BAZ2B inh: inconclusive; G9a block: -13.5%[59 µM]; HP1b chromo inh: 18.9%; JMJD2A Tudor: -21.9%

What do the screens show for `COc1cc(CN2CCc3nc(N4CCN(c5ncccn5)CC4)ncc3C2)cc(OC)c1OC`?
BAZ2B inh: 44.7µM*; G9a block: inconclusive; HP1b chromo inh: -14.4%; JMJD2A Tudor: 50.1µM*

Results for CCS(=O)(=O)C1=NN2C(=N)/C(=C\c3ccc(OC(=O)c4ccco4)cc3)C(=O)N=C2S1 ?
BAZ2B inh: inconclusive; G9a block: 39.8µM*; PLK1 PBD inh: inconclusive; Sfp inh: inconclusive; HP1b chromo inh: 33.5%; JMJD2A Tudor: -0.7%

What do the screens show for `Cc1ccc2[nH]c(=S)n(-c3cccnc3)c(=O)c2c1`?
BAZ2B inh: 0.9%; G9a block: 44.7µM*; PLK1 PBD inh: -1.6%; Sfp inh: -3.5%; HP1b chromo inh: 20.0%; JMJD2A Tudor: inconclusive

How did C=CCn1c(C)c(C=C2C(=O)NC(=O)NC2=O)c2ccccc21 do in these assays?
BAZ2B inh: -37.7%; G9a block: 50.1µM*; PLK1 PBD inh: 26.7µM*; Sfp inh: -7.6%; HP1b chromo inh: 21.8%; JMJD2A Tudor: -29.6%

Results for O=C(Nc1ccc(F)c([N+](=O)[O-])c1)c1cccn(Cc2ccccc2)c1=O ?
BAZ2B inh: -2.3%; G9a block: 1.9%[59 µM]; HP1b chromo inh: 12.4%; JMJD2A Tudor: -7.1%

How did Oc1ccc(/C=N/NP(=S)(c2ccccc2)c2ccccc2)cc1 do in these assays?
BAZ2B inh: inconclusive; G9a block: inconclusive; PLK1 PBD inh: 23.8µM*; Sfp inh: inconclusive; HP1b chromo inh: inconclusive; JMJD2A Tudor: inconclusive

What do the screens show for `Cc1ccc2scc(N3CCN(C)CC3)c(=O)c2c1`?
BAZ2B inh: 7.8%; G9a block: 39.2%[59 µM]; HP1b chromo inh: 14.2%[57 µM]; JMJD2A Tudor: -26.8%

What do the screens show for `CCCOc1ccc(C2SCC(=O)Nc3c2c(C)nn3-c2cccc(C)c2)cc1OC` (stereo not given)?
BAZ2B inh: -29.5%; G9a block: -33.9%[59 µM]; HP1b chromo inh: 12.0%; JMJD2A Tudor: -32.8%

Screening data from PubChem BioAssay.
